The list is not random: actives were taken first. Their share in the collection is about 3.1%.
Rtt109 HAT inh = inhibitors of Candida albicans Rtt109/Vps75 histone acetyltransferase; hit rate 0.16% among 330,000; inhibition, % at 34.9 µM; Q5AAJ8; purified Rtt109/Vps75, ThioGlo CoA-SH fluorescence, 4 h;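 active = inhibition of at least 50% in every replicate; inconclusive = best replicate reaches 50% inhibition but some replicates fall short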
Target sequence (Q5AAJ8 whole entry, looked up): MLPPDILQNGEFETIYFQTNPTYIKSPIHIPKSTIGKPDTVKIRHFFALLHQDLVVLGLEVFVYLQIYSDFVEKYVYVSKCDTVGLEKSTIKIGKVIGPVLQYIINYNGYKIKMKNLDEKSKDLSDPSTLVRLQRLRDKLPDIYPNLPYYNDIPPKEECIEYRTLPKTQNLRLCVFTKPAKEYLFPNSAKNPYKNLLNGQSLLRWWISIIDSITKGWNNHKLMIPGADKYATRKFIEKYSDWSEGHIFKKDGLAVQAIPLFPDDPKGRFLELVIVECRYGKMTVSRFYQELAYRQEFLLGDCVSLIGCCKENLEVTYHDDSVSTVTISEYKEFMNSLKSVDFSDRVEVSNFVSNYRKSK
MITF act = increases MITF-driven TRPM1 promoter luciferase signal. SK-MEL-5 TRPM1-promoter luciferase, 24 h; % of positive control, neutral wells = 0. activation, % at 12.5 µM. hit rate 0.75% among 300,000. AID 588334;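 active = mean activation of at least 80% with every replicate also reaching 80%; inconclusive = mean reaches 80% but some replicate falls short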;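 also: 0% = neutral control wells and 100% = parthenolide positive control wells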
Statin myotox sup = suppressors of simvastatin-induced myotoxicity in C2C12 myotubes; AID 602340; hit rate 0.78% among 330,000; ATP luminescence, 48 h; scaled: DMSO 0, geranylgeraniol control 100; rescue of ATP level, % at 7.49 µM;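 active = mean ATP rescue above about 67%, or every replicate alone reaching that limit, limit read from the data, passing the limit was not always enough; inconclusive = no clear call, values can overlap the other calls; inactive = mean under the limit and some replicate under it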;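 also: myotubes were challenged with 10 µM simvastatin during compound exposure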
esBAF inh = blocks esBAF chromatin remodeling in mouse ES cells; Bmi1-luciferase knock-in reporter, 24 h; 100% = twice the neutral-well signal; reporter increase, % at 12.5 µM; hit rate 2% among 350,000; AID 602393; in the data active = activation above about 40%; inconclusive = no clear call, values can overlap the other calls;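 also: 0% = median of the plate's neutral control wells and 100% = double that signal; a rise in the Bmi1 reporter signal indicates esBAF inhibition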
Wnt act = activators of Wnt/beta-catenin signaling. AID 743398. activation, % at 9.35 µM. Wnt/beta-catenin reporter cell assay, activator, plate reader. hit rate 1.2% among 300,000; in the data active = activation above about 30%, passing the limit was not always enough; inconclusive = no clear call, values can overlap the other calls;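 also: 0% = neutral control wells and 100% = positive control wells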
Numbers without * were called inactive; ? = inconclusive; · = not tested or not shown.

SMILES	Rtt109 HAT inh	MITF act	Statin myotox sup	esBAF inh	Wnt act
Cc1cc(=O)[nH]c(N/N=C/c2sccc2C)n1	-3	0	-4	10	2
O=c1c(-c2ccc(F)cc2)coc2c3c(ccc12)OCCO3	-2	133*	6	52*	5
Cc1ccc(C(=O)C=Cc2cccc(C)c2)cc1	1	69	5	39	?
c1ccc(-c2nc3ccccc3[nH]2)cc1	6	86*	4	72*	61*
Cc1ccc(NC(=O)N(C2=NCC(C)S2)c2ccccc2)cc1 (configuration not stated)	-1	?	2	43*	·
O=C(COC(=O)c1ccc(Cl)nc1)NCCc1ccc(Cl)cc1	7	-1	1	-10	-2
C#CCOCCOCCOCCNc1nc(N2CCN(C(=O)CCCCCCCCCCNC(=O)[C@@H]([C@H](C)O)n3cc(C)nn3)CC2)nc(N2CCN(C(=O)CCCCCCCCCCNC(=O)[C@@H]([C@H](C)O)n3cc(C)nn3)CC2)n1	3	-36	77*	7	-3
CCCC(=O)Nc1ccc2c(c1)OC[C@H](C)N(Cc1ccccc1)C[C@@H](C)[C@H](OC)CN(C)C2=O	·	·	15	3	·
CC(=O)c1c(C)[nH]c(C(=O)Nc2ccc(C)c(S(=O)(=O)N(C)C)c2)c1C	-7	93*	1	32	10
Cc1csc(SCc2nnc(-c3ccc(Cl)cc3)o2)n1	0	50	-1	60*	·
CC1(C)Cc2c(c(N3CCOCC3)nc3sc(C(=O)Nc4ccccc4)c(N)c23)CO1	-12	11	-53	38	34*
c1ccc(Nc2scc(-c3ccccc3)[n+]2Cc2ccco2)cc1	-6	72	·	·	53*
O=C(Cc1ccccc1)Nc1nc2ccccc2s1	-2	?	·	50*	8
COc1ccc(NC(=O)N(C)C[C@@H]2Oc3ccc(NC(=O)Cn4cnnn4)cc3C(=O)N([C@@H](C)CO)C[C@H]2C)cc1	·	·	49	2	·
Fc1ccccc1CSc1nnc(-c2cccs2)o1	-2	106*	·	·	42*
C[C@H](CO)N1C[C@H](C)[C@H](CN(C)S(=O)(=O)c2cccs2)Oc2ccc(NC(=O)CCC(F)(F)F)cc2C1=O	·	·	-1	0	·
CCC(CC)c1nnc(NC(=O)c2ccc3ccccc3n2)s1	1	11	-21	53*	·
C[C@@H]1CN([C@@H](C)CO)S(=O)(=O)c2ccc(C3=CCCC3)cc2O[C@H]1CN(C)C(=O)C1CCCCC1	·	·	-39	3	·
CC(C)NC(=O)N(C)C[C@H]1Oc2cc(-c3cncnc3)ccc2S(=O)(=O)N([C@@H](C)CO)C[C@@H]1C	·	·	6	-3	·
O=C(Cn1nnc(-c2ccccc2)n1)OCc1ccccc1	8	-6	-2	3	-2
Cc1cccc(NC(=O)CN2C(=O)N/C(=C\c3ccc(N4CCOCC4)cc3)C2=O)c1	-8	15	-7	59*	9
COc1ccc(NC(=O)c2csc3c2CCCCC3)c(OC)c1	5	11	·	·	-2
OC(c1ccc(F)cc1)c1nc(-c2cc3ccccc3o2)cs1 (configuration not stated)	·	·	35	70*	-1
COc1cccc(C#Cc2ccc([C@H]3[C@@H](CO)N(C(=O)C4CCCCC4)[C@H]3C#N)cc2)c1	·	·	-199	5	·
COc1ccc(CN(C)C[C@H]2OCCCC[C@H](C)Oc3ccc(NC(=O)CCC(F)(F)F)cc3C(=O)N([C@H](C)CO)C[C@@H]2C)cc1	·	·	·	-6	·
SMILES	Rtt109 HAT inh	MITF act	Statin myotox sup	esBAF inh	Wnt act
CCCOc1ccc2ccccc2c1/C=C1\SC(=O)NC1=O	-4	·	-19	2	1
CC(C)NC(=O)Nc1ccc2c(c1)C(=O)N([C@@H](C)CO)C[C@@H](C)[C@H](CN(C)C(=O)NC1CCCCC1)OCCCC[C@H](C)O2	·	·	·	6	·
O=C(CCCc1nc(-c2ccccc2)no1)Nc1cccnc1	-1	9	86*	-3	3
CC(C)(C)c1cc(NC(=O)c2cccs2)no1	-1	63	-16	-9	31*
CC1CCN(c2ccc(C(=O)NCCc3ccccc3)cn2)CC1	-6	65	-10	50*	·
CC(=O)c1ccc(NC(=O)COC(=O)C2CC3C=CC2C3)cc1 (configuration not stated)	4	56	2	17	43*
O=c1c2ccccc2oc2cc(C#Cc3ccccn3)ccc12	-6	25	-8	-25	34*
COC(=O)c1ccc2c(=O)[nH]c(CSc3nc(C)cs3)nc2c1	-1	31	3	23	35*
C[C@@H]1CN([C@H](C)CO)C(=O)c2cccc(NS(=O)(=O)c3ccc(F)cc3)c2O[C@H]1CN(C)S(=O)(=O)c1ccccc1	·	·	-16	-1	·
CN(C)c1cccc(C(=O)NC2CCCCCC2)c1	3	59	-6	44*	·
C[C@@H]1CCCCO[C@H](CN(C)Cc2ccc3c(c2)OCO3)[C@@H](C)CN([C@@H](C)CO)C(=O)c2cc(NS(=O)(=O)c3ccccc3)ccc2O1	·	·	·	0	·
Cc1nc(-c2ccccn2)sc1C(=O)Nc1ccc(F)cc1F	-7	·	4	58*	·
C[C@H]1CN([C@@H](C)CO)C(=O)c2cc(-c3cccnc3)cnc2O[C@@H]1CN(C)Cc1ccc(-c2ccccc2)cc1	·	·	-26	-3	·
C[C@@H]1CN([C@@H](C)CO)C(=O)c2cc(NC(=O)C3CCCCC3)ccc2O[C@@H](C)CCCCO[C@@H]1CN(C)C(=O)c1ccncc1	·	·	-7	1	·
C[C@@H]1CN([C@@H](C)CO)C(=O)c2cc(NC(=O)c3ccncc3)ccc2O[C@@H](C)CCCCO[C@H]1CN(C)C(=O)Nc1ccc(F)cc1	·	·	·	-4	·
CN1[C@@H]2Cn3c(ccc(-c4ccc(F)cc4)c3=O)[C@H]1[C@@H](C(=O)Nc1nccs1)[C@@H]2CO	·	·	1	-3	·
COc1ccccc1C(=O)COC(=O)c1cccs1	0	80	-6	81*	-2
CC(=O)N(C)C[C@H]1Oc2cc(-c3ccccc3C)ccc2S(=O)(=O)N([C@@H](C)CO)C[C@H]1C	·	·	-14	-2	·
Fc1ccc(Cn2ccc(-c3cnc(-c4ccccc4)s3)n2)cc1	-5	39	·	·	·
CN(C)c1ccc(NC(=O)c2ccc(Cn3cc([N+](=O)[O-])cn3)cc2)cc1	2	44	-19	57*	-1
CNC(=S)N/N=C/c1ccc(C(C)C)cc1	9	57	-8	59*	·
CCOC(=O)Nc1c(C(=O)OC)[nH]c2cc(OC)ccc12	0	-43	107*	3	·
Cc1cc(C(=O)OCC(=O)NC2CC2)ccc1[N+](=O)[O-]	-4	4	-3	3	1
COCCNC(=O)C1=C(N)C(C(=O)Nc2ccc(C)c(S(=O)(=O)N3CCCCC3)c2)SC1=Nc1ccc(C)cc1C (configuration not stated)	58*	-5	-12	-6	·
Nc1c(Cl)cc(Cl)cc1C(=O)OCC(=O)NC1CC1	-4	10	70*	4	·
Cc1ccc(N2C(=O)c3ccccc3C2=O)cc1	-6	14	·	·	-1
C[C@H]1CN([C@@H](C)CO)S(=O)(=O)c2ccc(/C=C/c3ccccc3)cc2O[C@@H]1CN(C)Cc1cncnc1	·	·	-92	-13	·
